This passage reports outcome and AC50 results from PubChem BioAssay (EPA / NIEHS).

Assay [1] in a line: TOX21_p53_BLA_p2_viability: Viability Assessment in the Tox21 HCT-116 p53 Agonism Beta-lactamase Assay, Phase 2 (AID 2283591).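 Also: compound exposure lasted 16 h at 37 °C; actives lower the ATP signal meaning cytotoxicity.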 The gist of the method: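 HCT116 p53-bla cells, 4000/well, dosed after 5 h plating (217-fold dilution of DMSO stocks) and incubated 16 h at 37C. Viability taken as cellular ATP by CellTiter-Glo luminescence after 30 min RT; signal loss marks cytotoxicity.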

The target of assay [2] is Cellular tumor antigen p53 (Homo sapiens) (UniProt P04637). Nature of the assay: TOX21_p53_BLA_p2_ratio: Tox21 HCT-116 p53 Agonism Beta-lactamase Assay, Ratio, Phase 2 (AID 2283592). The gist of the method: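 HCT-116 cells with p53-responsive beta-lactamase reporter, 4000 cells/well, preincubated 5 h, then compound in DMSO (217-fold dilution) for 16 h at 37C. CCF4-AM substrate 2 h at room temperature; 460/530 nm emission ratio fitted upward versus DMSO.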
Chain of Cellular tumor antigen p53 (Homo sapiens) (P04637 whole entry, looked up): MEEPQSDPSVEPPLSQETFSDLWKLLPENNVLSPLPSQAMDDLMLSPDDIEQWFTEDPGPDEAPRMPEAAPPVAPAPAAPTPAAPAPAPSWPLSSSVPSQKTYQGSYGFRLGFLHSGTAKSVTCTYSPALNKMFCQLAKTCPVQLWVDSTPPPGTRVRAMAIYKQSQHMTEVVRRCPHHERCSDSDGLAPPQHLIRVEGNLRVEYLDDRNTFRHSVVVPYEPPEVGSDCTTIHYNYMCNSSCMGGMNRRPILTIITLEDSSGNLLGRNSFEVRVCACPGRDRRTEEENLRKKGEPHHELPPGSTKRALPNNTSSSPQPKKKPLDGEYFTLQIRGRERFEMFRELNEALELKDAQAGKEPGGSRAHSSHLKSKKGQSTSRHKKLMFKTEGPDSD

The nature of assay [3]: TOX21_p53_BLA_p3_viability: Viability Assessment in the Tox21 HCT-116 p53 Agonism Beta-lactamase Assay, Phase 3 (AID 2283593).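 Also: cells exposed to compound for 16 h before reading.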 The gist of the method:
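HCT116 cells, 4000/well, dosed 5 h after plating by pin transfer (217-fold dilution from DMSO stock) and incubated 16 h at 37C, 5% CO2. Viability read as ATP luminescence with CellTiter-Glo after 30 min at room temperature.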

Assay [4] concerns the target Cellular tumor antigen p53 (Homo sapiens) (UniProt P04637). Description: TOX21_p53_BLA_p3_ratio: Tox21 HCT-116 p53 Agonism Beta-lactamase Assay, Ratio, Phase 3 (AID 2283596). The gist of the method:
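HCT116 p53-bla cells (4000/well) given compound in DMSO (217-fold dilution) after 5 h, incubated 16 h at 37C. CCF4-AM substrate 2 h at room temperature; 460/530 nm emission ratio, gain fitted against DMSO.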

Assay [5] can be described thus: TOX21_p53_BLA_p4_viability: Viability Assessment in the Tox21 HCT-116 p53 Agonism Beta-lactamase Assay, Phase 4 (AID 2283597).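 Also: hits lower the luminescence signal meaning cytotoxicity.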 The gist of the method:
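HCT-116 p53-bla cells, 4000/well, dosed after 5 h attachment and incubated 16 h at 37 °C, 5% CO2. Viability from CellTiter-Glo ATP luminescence after 30 min at room temperature, taken after the beta-lactamase read; loss of signal indicates cytotoxicity.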

Assay [6] addresses Cellular tumor antigen p53 (Homo sapiens) (UniProt P04637). Description: TOX21_p53_BLA_p5_ratio: Tox21 HCT-116 p53 Agonism Beta-lactamase Assay, Ratio, Phase 5 (AID 2283599). The gist of the method: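 HCT-116 p53-bla cells (4000/well) plated 5 h, dosed with compound (217-fold DMSO dilution) for 16 h at 37 C; CCF4-AM substrate 2 h at room temperature. Activity is the 460/530 nm emission ratio (405 nm excitation), fitted in gain-of-signal direction versus DMSO.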

A short description of assay [7]: TOX21_p53_BLA_p5_viability: Viability Assessment in the Tox21 HCT-116 p53 Agonism Beta-lactamase Assay, Phase 5 (AID 2283600). The gist of the method: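 HCT-116 p53 beta-lactamase reporter cells, 4000/well, were exposed to compound (pin transfer, 217-fold dilution) for 16 hours at 37C. Cellular ATP was read by CellTiter-Glo luminescence after 30 min at room temperature.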

Assay [8] has as its target Cellular tumor antigen p53 (Homo sapiens) (UniProt P04637). Nature of the assay: TOX21_p53_BLA_p4_ratio: Tox21 HCT-116 p53 Agonism Beta-lactamase Assay, Ratio, Phase 4 (AID 2283601). The gist of the method: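 HCT-116 p53 beta-lactamase reporter cells (4000/well) preincubated 5 h, then compound (217-fold dilution of DMSO stock) for 16 h at 37C. CCF4-AM substrate added 2 h at room temperature; 460/530 nm emission ratio fitted upward versus DMSO.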

In assay [9] the test system is Thyroperoxidase (TPO), gene 54314. Description: CCTE_Simmons_AUR_rTPO: CCTE's Amplex UltraRed Assay for Thyroperoxidase (TPO) Inhibition, Simmons Lab (AID 2283662).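 Also: potency for loss of signal meaning inhibition of peroxidase activity.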 The gist of the method:
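Rat thyroid microsomes (5 ug protein) with 25 uM Amplex UltraRed and 300 uM H2O2 in 200 mM phosphate buffer, 30 min at 37C in dark; fluorescence 544/590 nm. Eight concentrations, 5 nM–87.5 uM final, 0.5% DMSO, triplicate biological replicates.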

Assay [10] concerns the target Luciferin 4-monooxygenase (Photinus pyralis) (UniProt P08659). Nature of the assay: CCTE_Simmons_QuantiLum_inhib_2: CCTE's Firefly Luciferase Inhibition Assay, Simmons Lab (AID 2283767). In outline:
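Counter-screen for nonspecific enzyme inhibition: purified firefly luciferase incubated 30 min at 37C with chemicals up to 87.5 uM final, then luminescence measured after luciferin/dATP injection; activity fitted against DMSO baseline.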

A short description of assay [11]: CCTE_Harrill_HTTr_Viability_MCF7: CCTE's 6-hour Cell Viability Assessment for the High-Throughput Transcriptomics (HTTr) Platform, in MCF-7 cells cultured in DMEM + 10% fetal bovine serum, Harrill Lab (AID 2284010; active = hit-call score of the fitted dose curve at least 0.9, where 1 is the maximum; inactive = score below 0.9). The gist of the method: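 Viability measured through PI dye exclusion by high-content imaging at 6 h post-dosing.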
Assay [12] can be described thus: CCTE_Harrill_HTTr_Apoptosis_MCF7: CCTE's 6-hour Apoptosis Assessment for the High-Throughput Transcriptomics (HTTr) Platform, in MCF-7 cells cultured in DMEM + 10% fetal bovine serum, Harrill Lab (AID 2284011; active = hit-call score of the fitted dose curve at least 0.9, where 1 is the maximum; inactive = score below 0.9). The gist of the method: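 MCF-7 cells in DMEM + 10% FBS exposed 6 h to chemicals over an eight-point dilution series. Caspase-3/7 activation imaged by high-content CellEvent Green staining; fitted bidirectionally versus DMSO.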

Assay [13] can be described thus: CCTE_Harrill_HTTr_CellCount_MCF7: CCTE's Cell Proliferation Assessment for the High-Throughput Transcriptomics (HTTr) Platform, Harrill Lab (AID 2284012).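 Also: count of Hoechst-stained nuclei per well by high-content imaging in MCF-7 cells; intended direction is loss of nuclei count meaning fewer cells.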 In outline: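 Nuclei counting (Hoechst, high content imaging) in MCF-7 after a 6 h treatment at eight concentrations. Activity fitted bidirectionally, DMSO as negative control.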

Records with an inconclusive call do not appear. Calls of active or inactive are those of the source. The calls were made as follows, unless noted: active = hit-call score of the fitted dose curve at least 0.9, where 1 is the maximum; inconclusive = response in the unintended direction; inactive = score below 0.9.

In general, AC50 refers to the concentration at which the activity in the assay is half-maximal.

Chain of Luciferin 4-monooxygenase (Photinus pyralis) (P08659 whole entry, looked up): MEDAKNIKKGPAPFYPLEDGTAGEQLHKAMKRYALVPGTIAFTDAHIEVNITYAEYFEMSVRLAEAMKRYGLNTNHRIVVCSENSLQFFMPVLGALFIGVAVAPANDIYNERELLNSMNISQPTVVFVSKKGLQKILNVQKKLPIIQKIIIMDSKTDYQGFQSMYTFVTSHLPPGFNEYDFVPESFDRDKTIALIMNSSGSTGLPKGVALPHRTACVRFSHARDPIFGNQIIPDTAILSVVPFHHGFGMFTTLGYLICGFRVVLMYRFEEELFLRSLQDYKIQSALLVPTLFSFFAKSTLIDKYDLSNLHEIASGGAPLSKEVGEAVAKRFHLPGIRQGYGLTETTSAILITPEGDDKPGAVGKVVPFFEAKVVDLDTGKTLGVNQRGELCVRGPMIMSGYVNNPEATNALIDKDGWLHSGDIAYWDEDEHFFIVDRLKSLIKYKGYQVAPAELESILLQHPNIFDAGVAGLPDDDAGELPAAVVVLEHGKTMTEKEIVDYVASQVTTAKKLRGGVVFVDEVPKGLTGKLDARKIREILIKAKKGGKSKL

In the case of `CC[C@@]1(O)C(=O)OCc2c1cc1n(c2=O)Cc2cc3c([N+](=O)[O-])cccc3nc2-1`, the result in assay [1] and in assay [7] was inactive. The AC50 was 0.124 µM (active) in [2]; 0.685 µM (active) in assay [3]; 0.172 µM (active) in assay [4]; 0.654 µM (active) in [5]; 0.166 µM (active) in assay [6]; 0.166 µM (active) in [8].
On to `O=C(O)Cc1sc(-c2ccccc2)nc1-c1ccc(Cl)cc1`, for which the outcome in assay [1], in [2], in [3], in assay [4], in assay [5] and in assay [6] was inactive. Moreover, the call in assay [7] and in assay [8] was inactive.
As for `COc1cc(N)c(Cl)cc1C(=O)NC1CCN(CCCOc2ccc(F)cc2)CC1OC` (stereo not drawn), the compound was called inactive in assay [1], in [2], in [3], in assay [4], in [5] and in assay [6]. The call in [7] and in [8] was inactive.
Take `CC1CC(OC(=O)C(O)c2ccccc2)CC(C)(C)C1` (stereo not drawn): the compound was called inactive in assay [1], in assay [2], in assay [3], in [4], in assay [5] and in assay [6]. The compound was called inactive in assay [7] and in assay [8].
For `COc1cc(C=C2CCCC(=Cc3ccc(O)c(OC)c3)C2=O)ccc1O`, the AC50 in [1] was 15.2 µM (active); in [3], 15.5 µM (active); in assay [5], 27.8 µM (active); in [6], 11.5 µM (active); in [7], 17 µM (active). For the same compound, the outcome in assay [2], in assay [4] and in assay [8] was inactive.
Take `O=C(O)c1c(Cl)c(Cl)c(Cl)c(Cl)c1-c1c2cc(I)c(=O)c(I)c-2oc2c(I)c(O)c(I)cc12`: the half-maximal activity concentration (AC50) was 37.2 µM (active) in assay [1], 13.6 µM (active) in [3], 44.1 µM (active) in assay [5] and 43.1 µM (active) in assay [8]. For the same compound, the outcome in assay [2], in assay [4], in [6] and in [7] was inactive.
Consider `COc1ccc(S(=O)(=O)Nc2nnc(CC(C)C)s2)cc1`, for which the compound was classed as inactive in assay [1], in [2], in [3], in assay [4], in assay [5] and in assay [6]. The compound was called inactive in [7] and in assay [8].
With `O=P(O)(OCc1ccccc1)OCc1ccccc1`, the compound was called inactive in assay [1], in [2], in [3], in [4], in [5] and in [7]. Further, the outcome in [8] was inactive. In assay [6], the AC50 was 86.9 µM (active).
For the compound `O[C@@H](CNC[C@H](O)[C@H]1CCc2cc(F)ccc2O1)[C@@H]1CCc2cc(F)ccc2O1`, the half-maximal activity concentration (AC50) is 34.9 µM (active) in [1]; 33.5 µM (active) in [5]; 37.1 µM (active) in assay [6]; 43.1 µM (active) in assay [7]; 43.4 µM (active) in assay [8]. The outcome in assay [2], in assay [3] and in assay [4] was inactive.
`CON=C(C(=O)N[C@@H]1C(=O)N2C(C(=O)O)=C(COC(N)=O)CS[C@H]12)c1ccco1`: the call in assay [1], in assay [2], in assay [3], in [4], in assay [5] and in assay [6] was inactive. Besides, the call in [7] and in assay [8] was inactive.
As for `Cc1c(N(C)CS(=O)(=O)O)c(=O)n(-c2ccccc2)n1C`, the outcome in assay [1], in [2], in assay [3], in [4], in [5] and in assay [6] was inactive. Further, the call in [7], in assay [8], in [10], in [11], in assay [12] and in assay [13] was inactive. In addition, the half-maximal activity concentration (AC50) in assay [9] is 8.64 µM (active).
